This note sets out measurements from PubChem BioAssay (EPA / NIEHS).

Inconclusive results are not listed. Activity calls are given as the source filed them. How the source made its calls: active means hit-call score of the fitted dose curve at least 0.9, where 1 is the maximum; inconclusive means response in the unintended direction; inactive means score below 0.9.

Sequence of Cellular tumor antigen p53 (Homo sapiens) (P04637 whole entry, looked up): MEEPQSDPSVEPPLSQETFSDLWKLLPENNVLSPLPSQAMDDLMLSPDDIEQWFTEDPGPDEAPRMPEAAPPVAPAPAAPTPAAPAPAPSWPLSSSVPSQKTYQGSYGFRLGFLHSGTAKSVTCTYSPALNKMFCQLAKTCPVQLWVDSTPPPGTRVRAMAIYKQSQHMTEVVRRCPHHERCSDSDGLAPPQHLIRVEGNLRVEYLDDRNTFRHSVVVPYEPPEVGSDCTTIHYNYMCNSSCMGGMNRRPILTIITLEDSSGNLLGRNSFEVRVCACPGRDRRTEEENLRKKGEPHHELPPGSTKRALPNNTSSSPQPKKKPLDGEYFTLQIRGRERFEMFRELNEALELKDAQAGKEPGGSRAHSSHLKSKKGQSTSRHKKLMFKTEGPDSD

Test system in the first assay: not listed separately
The experiment in a line: TOX21_p53_BLA_p5_viability: Viability Assessment in the Tox21 HCT-116 p53 Agonism Beta-lactamase Assay, Phase 5 (AID 2283600). The essentials: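 Seeded cells (4000/well) settle 5 h before compound addition. Plates then incubate 16 h at 37C, receive FRET substrate for 2 h, and finally CellTiter-Glo, with luminescence measured after a 30 min room-temperature incubation.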
For the compound `COC1=CC=C2[C@H]3Cc4ccc(OC)c5c4[C@@]2(CCN3C)[C@H]1O5`, the call was inactive.
In the case of `CCCCC1C(=O)NC(=O)N(C2CCCCC2)C1=O` (configuration not stated), the compound was classed as inactive.
On the same count and under the same terms, the entry for `CCCCCCC(=O)O[C@H]1CC[C@H]2[C@@H]3CC[C@H]4CC(=O)C=C(C)[C@]4(C)[C@H]3CC[C@]12C` is “inactive”.
On the same count and under the same terms, the entry for `CC(N)Cc1ccc2c(c1)OCO2` (configuration not stated) is “inactive”; for `O=C([O-])c1ccccn1.O=C([O-])c1ccccn1.O=C([O-])c1ccccn1.[Cr+3]` it is “inactive”.
Turning to `Cc1ccc(Cl)c(O)c1`, the call was inactive.
The same measure, in the same setting: the entry for `CC(C)CCC(=O)O[C@H]1CC[C@H]2[C@@H]3CCC4=CC(=O)CC[C@]4(C)[C@H]3CC[C@]12C` is “inactive”; for `CC(N)Cc1ccc(O)cc1` (configuration not stated) it is “inactive”; for `CCCN` it is “inactive”.
`c1cc2c(c(NC3=NCCN3)c1)CCCC2`: the outcome was inactive.
With `CC(C)(C#N)C(C)(C)C#N`, the compound was classed as inactive.
On the same count and under the same terms, the entry for `C=C[C@H]1CN2CC[C@H]1C[C@H]2[C@H](OC(=O)OCC)c1ccnc2ccc(OC)cc12` is “inactive”; for `O=[N+]([O-])c1cccc2cccnc12` it is “inactive”; for `CN(C)c1ccc(N=Nc2ccccc2)cc1` it is “inactive”.
Same read-out and setting: for `NC(=S)C(N)=S` the value was “inactive”.
Take `CCC(=O)O[C@@](Cc1ccccc1)(c1ccccc1)[C@@H](C)CN(C)C`: the call was inactive.
The same measure, in the same setting: for `N#CC(Cl)(Cl)Cl` the value was “inactive”; for `C=CCN1CC[C@]23CCCC[C@H]2[C@H]1Cc1ccc(O)cc13`, “inactive”; for `CCCC[N+]1(C)[C@@H]2CC(OC(=O)[C@H](CO)c3ccccc3)C[C@H]1[C@@H]1O[C@@H]12` (some centres not stated), “inactive”.
Regarding `CC(C)=CCN1CC[C@]2(C)c3cc(O)ccc3C[C@H]1[C@H]2C`, the result was inactive.

Another assay has as its target Cellular tumor antigen p53 (Homo sapiens) (UniProt P04637). The experiment in a line: TOX21_p53_BLA_p4_ratio: Tox21 HCT-116 p53 Agonism Beta-lactamase Assay, Ratio, Phase 4 (AID 2283601). The essentials: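 Signal is the blue/green (460nm/530nm) ratio of cleaved versus uncleaved CCF4-AM substrate, read after 2 h substrate loading. Cells were HCT116 carrying the p53-responsive beta-lactamase reporter, dosed 16 h at 37C, 5% CO2; CellTiter-Glo measured in parallel.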
As to `Cl/C=C\Cl`, the outcome was inactive.
On to `COC1=CC=C2[C@H]3Cc4ccc(OC)c5c4[C@@]2(CCN3C)[C@H]1O5`, for which the result was inactive.
On the same count and under the same terms, for `CCCCC1C(=O)NC(=O)N(C2CCCCC2)C1=O` (configuration not stated) the value was “inactive”; for `C[N+](C)(C)CCCl`, “inactive”; for `CCCCCCC(=O)O[C@H]1CC[C@H]2[C@@H]3CC[C@H]4CC(=O)C=C(C)[C@]4(C)[C@H]3CC[C@]12C`, “inactive”.
On the same count and under the same terms, for `C1CCNCC1` the value was “inactive”; for `CC(N)Cc1ccc2c(c1)OCO2` (configuration not stated), “inactive”.
On the same count and under the same terms, for `O=C([O-])c1ccccn1.O=C([O-])c1ccccn1.O=C([O-])c1ccccn1.[Cr+3]` the value was “inactive”; for `C[C@]12CC[C@H]3[C@@H](CCC4=CC(=O)CC[C@@H]43)[C@@H]1CC[C@@H]2OC(=O)CCc1ccccc1`, “inactive”.
For the compound `CC(N)Cc1ccc(O)cc1` (configuration not stated), the result was inactive.
The same measure, in the same setting: for `CCCN` the value was “inactive”.
For the compound `O=C1C(=O)c2cccc3cccc1c23`, the AC50 is 9.63 µM (active).
Regarding `c1cc2c(c(NC3=NCCN3)c1)CCCC2`, the outcome was inactive.
Turning to `CC(C)(C#N)C(C)(C)C#N`, the result was inactive.
Still for that read-out and setting: the entry for `CC(=O)O[C@H]1CC[C@H]2[C@@H]3CCC4=CC(=O)CCC4=C3C=C[C@]12C` is “inactive”.
As for `CC(C)(C)C(=O)C(Cl)Cl`, the result was inactive.
On the same count and under the same terms, for `C=C[C@H]1CN2CC[C@H]1C[C@H]2[C@H](OC(=O)OCC)c1ccnc2ccc(OC)cc12` the value was “inactive”; for `O=[N+]([O-])c1cccc2cccnc12`, “inactive”.
Same read-out and setting: the entry for `CCC(=O)O[C@@](Cc1ccccc1)(c1ccccc1)[C@@H](C)CN(C)C` is “inactive”; for `C=CCN1CC[C@]23CCCC[C@H]2[C@H]1Cc1ccc(O)cc13` it is “inactive”; for `Nc1ccccc1-c1ccccc1` it is “inactive”.
`CCS(=O)(=O)CCSP(=O)(OC)OC`: the result was inactive.
